# Results from PubChem BioAssay AID504834 (National Center for Advancing Translational Sciences (NCATS), 2011).
# In all, about 320,000 compounds went through this assay and about 22,000 (6.9%) were called active. A call without a number means that no potency is given here. Not shown: some 27% with an inconclusive outcome. The call rests on the fitted dose curve; in most records, active means well fitted inhibition curve with a large enough effect; inconclusive means small, poorly fitted or top-dose-only effect, or another doubt; inactive means no such curve, though single readings can be large or run the other way. This excerpt belongs to a sample that is enriched for actives.
# Test: Primary qHTS for delayed death inhibitors of the malarial parasite plastid, 96 hour incubation
# Settings: P. falciparum luciferase reporter growth; series mostly up to 28.7 µM
# Method in brief: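 Erythrocytes infected with luciferase-expressing P. falciparum were dispensed at 2% hematocrit and 0.05% parasitemia (final), then incubated with compounds 96 hours at 37 C in 5% CO2. Luminescence after detection reagent addition reported growth.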
# Potency means the concentration at half of the fitted maximal effect.
row,SMILES,Potency
1,COc1cccc(C(=O)NC(=O)Nc2nc(C)cc(C(F)(F)F)n2)c1,inactive
2,C=C(C)COc1ccc(-c2ncncc2-c2ccc(OC)cc2)c(O)c1,inactive
3,O=C(CCNC(=O)c1ccccc1)Nc1nc2ccccc2s1,inactive
4,Cc1[nH][nH]c(=O)c1C(c1ccc2c(c1)OCO2)c1c(C)[nH][nH]c1=O,inactive
5,COc1cccc(CSc2nc3nc(C)cc(C)n3n2)c1,inactive
6,O=C(N=C1SC2CS(=O)(=O)CC2N1c1cc(Cl)ccc1Cl)C1CC1 (stereo unspecified),inactive
7,CC1(C)SC2c3ccccc3C(=O)N2[C@@H]1C(=O)NCc1ccco1 (stereo partly specified),5.22 µM (active)
8,C=CCC1=C/C(=C\c2c(N)n3nc(CC(=O)N4CCOCC4)sc3nc2=O)C=C(OC)C1=O,inactive
9,Cc1ccc(NC(=O)CCN2CCc3ccccc3C2)cc1,inactive
10,N#Cc1nc(Cc2cccc3ccccc23)oc1NCc1ccc2c(c1)OCO2,14.7 µM (active)
11,O=C(CNC(=O)c1cccnc1)N/N=C/c1cc(Br)c(O)c(Br)c1,inactive
12,CC1CC(NC(=O)/C(C#N)=C/c2ccc[nH]2)CC(C)(C)C1 (stereo unspecified),3.29 µM (active)
13,COc1ccccc1-c1nn(Cc2ccccc2)cc1C(=O)N1CCN(c2ncccn2)CC1,13.1 µM (active)
14,CCOC(=O)c1cc(Sc2ccccc2N)cc(C(=O)OCC)n1,inactive
15,O=C(Cn1cnc2ccccc21)Nc1ccccc1-c1ccccc1,inactive
16,CCN1C(=O)[C@H]2[C@@H](c3ccc(SC4CCCCC4)c(OC)c3)N[C@@](Cc3ccccc3)(C(=O)OC)[C@H]2C1=O,inactive
17,O=C(COc1cccc(-n2cnnn2)c1)NCCC1=CCCCC1,10.4 µM (active)
18,COc1ccc(N2C(=O)CCC(C(=O)N(C)C3CCCCC3)C2c2ccc(OC)c(OC)c2)cc1 (stereo unspecified),inactive
19,c1ccc(NCc2cccc3ccccc23)nc1,inactive
20,CCOC(=O)N1CCC(NC(=O)Cc2cn(C)c3ccccc23)CC1,inactive
21,Cc1cc(C)c(S(=O)(=O)n2cc(C(C)C(N)C(=O)O)c3ccccc32)c(C)c1 (stereo unspecified),inactive
22,CCOC(=O)CNC(=O)CSc1ncccc1-c1nc2ccccc2[nH]1,inactive

row,SMILES,Potency
1,Cc1cccc[n+]1CC(=O)c1ccccc1,inactive
2,CSc1nc2ccccc2c(=O)n1Cc1ccc(F)cc1,inactive
3,Cc1cccc(N2C(=O)C3C(c4ccccc4)OC4(C(=O)c5ccccc5C4=O)C3C2=O)c1 (stereo unspecified),inactive
4,COc1cccc(C2Nc3cccc4cccc(c34)N2)c1,7.38 µM (active)
5,Cc1cc(NC(=O)CSc2nnnn2-c2ccc(F)cc2)no1,inactive
6,CC(=O)OCCOCn1cnn2c(=O)c(Br)c(C)nc12,inactive
7,Cc1cc(C)c(S(=O)(=O)N(C)CC(=O)NCC2CCCO2)c(C)c1 (stereo unspecified),inactive
8,CCOc1ccc(CN2CCNC(=O)C2CC(=O)NCCCC2CCCC2)cc1 (stereo unspecified),13.1 µM (active)
9,CCOC(=O)C1=NNC2(c3ccc(Cl)cc3)C(=O)N(c3cc(C)cc(C)c3)C(=O)C12 (stereo unspecified),inactive
10,COc1ccc(-c2nnn(CC(=O)N(CCO)C(C(=O)NC3CCCC3)c3ccc(F)cc3)n2)cc1 (stereo unspecified),inactive
11,Cc1cc(Nc2ccc(C(=O)N3CCCCC3)cc2)c2cccc(C)c2n1,inactive
12,COc1ccc(N(C)C(=O)CCS(=O)(=O)c2cccc3nsnc23)cc1,inactive
13,COc1ccc(OC)c(C(=O)NC(CC(N)=O)c2ccc(N3CCC(N4CCCCC4)CC3)c([N+](=O)[O-])c2)c1 (stereo unspecified),inactive
14,O=C1CCc2cc(S(=O)(=O)N3CCC(C(=O)NCc4ccccc4Cl)CC3)ccc2N1,13.1 µM (active)
15,COC(=O)c1cccc(C(=O)N2CCCC(Nc3ccc4c(c3)OCCO4)C2)c1 (stereo unspecified),inactive
16,CC(=O)N[C@@H](C)C(=O)N1CCC(n2nccc2NC(=O)CCCc2ccccc2)CC1,inactive
17,CC(C)(Oc1ccc(Cl)cc1)C(=O)OCC(=O)NCCc1ccc(S(N)(=O)=O)cc1,inactive
18,CCC(C(=O)N1CCN(S(=O)(=O)c2sc(C(=O)O)c(C)c2C(=O)O)CC1)c1ccccc1 (stereo unspecified),inactive
19,Cc1ccc(C(=O)OCC(=O)NCc2cc(C)c(O)c(C)c2)cc1S(=O)(=O)N1CCCCC1,14.7 µM (active)
20,COC(=O)Cc1ccc(OC(=O)C2CCN(S(=O)(=O)c3ccc(OC)c(OC)c3)CC2)cc1,inactive
21,NC(=O)C1CC(=O)N(c2ccc(OCC(=O)NCc3ccccc3)cc2)C1 (stereo unspecified),inactive
22,O=C(/C=C/c1ccccc1[N+](=O)[O-])OC1CCCCC1=O (stereo unspecified),inactive

row,SMILES,Potency
1,Cc1cc(-c2ccc(C)c(S(=O)(=O)NCCCN(Cc3ccccc3)C(C)C)c2)on1,inactive
2,CCN(CC)Cc1c(C(=O)N/N=C/c2cccc(OCc3ccc(F)cc3)c2)nnn1-c1nonc1N,inactive
3,COc1ccc(NC(=O)CN2C(=O)CSc3ccc(S(=O)(=O)N4CCC(C)CC4)cc32)cc1,inactive
4,CC(=O)Nc1ccc(S(=O)(=O)Nc2ccc(N3CCOCC3)c(F)c2)cc1,inactive
5,Cc1cc(C)c2c(=O)[nH]c(SCC(=O)Nc3ccc(Br)cc3)nc2n1,inactive
6,COC(=O)CN1C(=O)[C@H]2[C@@H](C3CC3)N3C(=O)CN(Cc4ccc(-c5ccccc5)cc4)C(=O)[C@@]3(Cc3ccccc3)[C@H]2C1=O,inactive
7,CCOC(=O)c1cnc(COc2ccccc2Cl)[nH]c1=O,inactive
8,COC(=O)C1C(=O)NCC1c1ccc(C)cc1 (stereo unspecified),inactive
9,CC1(C)Cc2c(sc3nc4n(c(=N)c23)CCCCC4)CO1,inactive
10,CCN(C(=O)CSc1nc(N)cc(=O)[nH]1)C1CCS(=O)(=O)C1 (stereo unspecified),inactive
11,CCc1nnc(NC(=O)/C=C/c2ccc(C)o2)s1,10.4 µM (active)
12,O=C(CN1C(=O)CSC1=O)N1CCCC(Nc2ccc(F)cc2)C1 (stereo unspecified),1.65 µM (active)
13,O=C(c1ccc(NS(=O)(=O)c2ccc3[nH]c(=O)[nH]c3c2)cc1)N1CCCCC1,inactive
14,COc1cc(C(C(=O)NC2CCCC2)N(C(=O)c2ccco2)c2ccccc2C(C)=O)cc(OC)c1OC (stereo unspecified),inactive
15,COc1ccc(C)cc1Nc1nc(-c2c(C)[nH]c3ccccc23)cs1,inactive
16,O=C1NNC(c2ccccc2)=N/C1=C\c1ccc(Cl)cc1,8.28 µM (active)
17,Cc1ccc(S(=O)(=O)N(C)CC(=O)OCC(=O)N2CC(=O)Nc3ccccc32)cc1,inactive
18,O=C(O)c1ccccc1-c1ccccc1C(=O)NCCc1ccccc1,inactive
19,CC(=O)N1CCC(N(C(=O)Nc2ccc(Cl)cc2)C(C)C)CC1,inactive
20,Cc1cccc(C)c1NC(=O)CN(C)C(=O)CCC(=O)c1ccccc1,inactive
21,O=C(CN1CCN(S(=O)(=O)c2ccc(F)cc2)CC1)NC1CC1,inactive
22,COc1ccccc1N1CCC(N2CCN(CC(C)(C)C)C(CCO)C2)CC1 (stereo unspecified),0.465 µM (active)
